Assay results reported in the supplement of paper PMC11417369.
± gives the standard deviation of the averaged measurements. The full ranking holds about 25,000 sequences; the median of “ln(normalized median fluorescence intensity)” is about 8.9, and the highest 2% start at about 10. For the sample, the highest values were picked, then their nearest neighbours and some sequences at random.

System: PfAP2-LT AP2 domain (GST-tagged)
Test: gcPBM binding intensity (ln(normalized median fluorescence intensity)); higher = stronger DNA binding
Method in brief: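 The highest Masliner-normalised natural-log median intensity across replicate spots of either probe orientation is reported as binding intensity. GST-tagged P. falciparum DNA-binding domains expressed in E. coli were applied for 1 h to an Agilent 4 × 180k array of primer-extended double-stranded 36-bp intergenic genomic probes plus negative controls, and bound protein was detected with Alexa488 anti-GST antibody and scanned at 488 nm.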

Sequence | gcPBM binding intensity (ln)
AATTATTTATTGAGAGTGCAACAAATTATTTCAAAT [GTGCAC_site9461] | 8.44 ± 0.49
ATCTCTATGATATATACACACAAATATACAAAAAAA [CACACA_site6605] | 8.96 ± 0.45
TATTCCCCCCAACACACACACACACCGACATACCAC [CACACA_site8723] | 10.8 ± 0.26
CCTGAACACATACATACACACACACTAATAAAAAAA [CACACA_site8023] | 9.69 ± 0.46
GACAAAAAATTAAAATAAAATAATAATATAATAAAA [GTGCAC_negctrl_site234] | 8.55 ± 0.67
TGTTTATTTAATAATATTTTTTTTTTTATTATATTA [XGTACX_negctrl_site56] | 8.31 ± 0.54
AATAAATATATAAATACACACAAACATACAGATATA [CACACA_site6088] | 9.37 ± 0.35
ATAATTATATAAATATATATAATATATATATGAAAA [XGTACX_negctrl_site357] | 8.58 ± 0.58
TTATAAATAAAAAATACACACATATATATATATATA [CACACA_site207] | 9.64 ± 0.2
AAAGATAATATATGCACACATATAAATATATAAATA [CACACA_site3477] | 9.07 ± 0.43
AACACATACAAACACACACACAAAAAAAAAAAAAAA [CACACA_site393] | 9.65 ± 0.49
AATACATACAGACACACACACACATATATATATATA [CACACA_site3558] | 10.36 ± 0.014
TGCCTTATTAAAAGAATTACACATATTTAATCGAAA [GTGCAC_negctrl_site153] | 8.31 ± 0.39
ATTTCAAATTAATTTACACACTTCATACTAAAAGAC [CACACA_site3176] | 8.71 ± 0.4
AACAATCAAATAGACACACACACACCCAAACATAAA [CACACA_site2757] | 10.1 ± 0.11
ATATTTTCCCTTTATAGGAGCACAAAAATTAAATGT [CACACA_negctrl_site1114] | 8.46 ± 0.35
CAAAAAATTCAACACACACACACACCGATAAATAAA [CACACA_site8330] | 10.11 ± 0.071
TATGTGCACCCATGTACATGCGGACATATGTTATAT [TGCATGCA_site383] | 9.04 ± 0.42
TATATATATATATTATGTACTCATTTATTATCTTTT [XGTACX_site8051] | 9.04 ± 0.43
TAAATACTAATATGTACACACATATAGATATAGATT [CACACA_site7247] | 8.96 ± 0.38
AGGCTATAATACCATACACACATTTATAAAATAACA [CACACA_site6990] | 9.07 ± 0.42
TAATTATGCAGACACACACACACACCCAACTAAAAA [CACACA_site2569] | 9.96 ± 0.23

Sequence | gcPBM binding intensity (ln)
GGGCATATAATATAAAGTACAGGACTATAAAAATAT [XGTACX_site4481] | 8.86 ± 0.59
TGGGAATAAAAACACACACACACACCGATATATATA [CACACA_site5875] | 10.1 ± 0.41
ACAATAAAAATTTATGCATGTGAATTGAAAAAAAAA [TGCATGCA_site1037] | 8.72 ± 0.48
ATATATAAAAAAGCTAGTACACAAAAATATATAATG [XGTACX_site3001] | 8.95 ± 0.54
TATATATATATATATACACACACACTAATAAAAAAA [CACACA_site8426] | 9.65 ± 0.057
TTTATATTTAAATGCATGCACTTTCTATTTTTTTTT [GTGCAC_site9959] | 9.13 ± 0.53
TATATATATAGACACACACACACATATATATATATA [CACACA_site9366] | 10.02 ± 0.042
TAAAATATAGAAAATTTTATTAAATATAAAAAAATA [CACACA_negctrl_site1441] | 8.28 ± 0.47
CGCATACACCAACACACACACACATATATATATATA [CACACA_site635] | 9.96 ± 0.48
TTTTAAATATGCAGATGTACATTATAATGTTTTATT [XGTACX_site2079] | 8.87 ± 0.47
ATGGATAATAAGTTTACACACAAAAAAAAAGAAAAA [CACACA_site861] | 9.02 ± 0.57
TATAGATACATATACACACACACACCGACATATATA [CACACA_site9138] | 10.2 ± 0.14
CACCATGATACATACACACAGACATATACGCATTCA [CACACA_site1008] | 9.46 ± 0.18
TAGAAACCATAAAAATGTACTTAAAAATAGACAATT [XGTACX_site5007] | 8.78 ± 0.5
ATGGACATTTTATAAATCACAATGGATATTTTATAA [CACACA_negctrl_site1830] | 8.41 ± 0.42
TAGATACATACACGCACACACATATATAAATAAATA [CACACA_site6157] | 9.68 ± 0.35
ATGTAGATAAAACGTGTGCACATGTTTTTTGTTATT | 10.3 ± 0.2
TTTTCCTTTACATAATGTACACAAAAAAAAAAAAAA [XGTACX_site716] | 8.21 ± 0.35
TATACTCATATATAAACACACAAAAAAAAAAAAAAA [CACACA_site5165] | 8.72 ± 0.45
CCCCATATAATGAACACACACACTCCTCATAATTAA [CACACA_site628] | 10.33 ± 0.099
CTGATATATAGATGTAGTACATAAAAATGACGAATT [XGTACX_site5612] | 8.99 ± 0.47
TACAGACTAAAATACACACACACACGCACATATATA [CACACA_site7875] | 10.2 ± 0.18
